Source: article PMC3218832

Tests used:
Assay in all cases: protein binding microarray; high values mean tight binding
Details in all cases: dsDNA, one strand shown
[1] = target: RELARELA (p65 homodimer) (Homo sapiens, UniProt Q04206 1-307)
[2] = target: p50p50 homodimer (Homo sapiens, UniProt P19838 7-356)
[3] = target: T1, p52p52 homodimer (Homo sapiens, UniProt Q00653 4-332)
T1 sequence: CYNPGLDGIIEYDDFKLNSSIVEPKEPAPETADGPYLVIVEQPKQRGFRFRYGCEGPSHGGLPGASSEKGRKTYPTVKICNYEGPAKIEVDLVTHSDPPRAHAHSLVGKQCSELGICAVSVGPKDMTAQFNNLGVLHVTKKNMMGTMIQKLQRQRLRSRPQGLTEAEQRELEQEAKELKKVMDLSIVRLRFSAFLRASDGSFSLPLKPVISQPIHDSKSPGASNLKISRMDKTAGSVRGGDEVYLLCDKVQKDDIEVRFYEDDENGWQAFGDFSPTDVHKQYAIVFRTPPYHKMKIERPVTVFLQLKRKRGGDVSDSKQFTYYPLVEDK

[4] = target: RELA (p65) subunit of heterodimer;p50 subunit (Homo sapiens;Homo sapiens, UniProt Q04206;P19838 1-307;7-356)
[5] = target: RELA (p65) subunit of heterodimer;p52 subunit (Homo sapiens;Homo sapiens, UniProt Q04206;Q00653 1-307;4-332)
[6] = target: RELB subunit;p50 subunit (Homo sapiens;Homo sapiens, UniProt Q01201;P19838 120-401;7-356)
[7] = target: T2, RELB subunit;p52 subunit (Homo sapiens;Homo sapiens, UniProt Q01201;Q00653 120-401;4-332)
T2 sequence 1: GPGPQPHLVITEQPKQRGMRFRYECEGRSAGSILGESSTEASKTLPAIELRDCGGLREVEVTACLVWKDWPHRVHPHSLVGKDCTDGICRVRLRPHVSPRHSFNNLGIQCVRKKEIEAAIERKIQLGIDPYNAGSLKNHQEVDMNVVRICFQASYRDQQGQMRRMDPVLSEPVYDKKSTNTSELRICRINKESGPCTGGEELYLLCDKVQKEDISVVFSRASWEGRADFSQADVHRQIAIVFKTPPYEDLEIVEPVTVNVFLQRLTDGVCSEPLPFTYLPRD
T2 sequence 2: T1 sequence

[8] = target: C-Rel subunit;p50 subunit (Homo sapiens;Homo sapiens, UniProt Q04864;P19838 1-285;7-356)
[9] = target: T3, C-Rel subunit;p52 subunit (Homo sapiens;Homo sapiens, UniProt Q04864;Q00653 1-285;4-332)
T3 sequence 1: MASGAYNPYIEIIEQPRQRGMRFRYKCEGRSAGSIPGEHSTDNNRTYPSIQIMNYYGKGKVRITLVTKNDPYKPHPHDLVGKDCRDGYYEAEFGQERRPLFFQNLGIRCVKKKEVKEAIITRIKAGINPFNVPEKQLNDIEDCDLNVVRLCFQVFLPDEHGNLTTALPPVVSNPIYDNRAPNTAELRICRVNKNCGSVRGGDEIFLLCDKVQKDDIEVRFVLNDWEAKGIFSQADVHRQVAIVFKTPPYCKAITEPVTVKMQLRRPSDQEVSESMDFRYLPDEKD
T3 sequence 2: T1 sequence

RELARELA (p65 homodimer), sequence (Q04206 1-307): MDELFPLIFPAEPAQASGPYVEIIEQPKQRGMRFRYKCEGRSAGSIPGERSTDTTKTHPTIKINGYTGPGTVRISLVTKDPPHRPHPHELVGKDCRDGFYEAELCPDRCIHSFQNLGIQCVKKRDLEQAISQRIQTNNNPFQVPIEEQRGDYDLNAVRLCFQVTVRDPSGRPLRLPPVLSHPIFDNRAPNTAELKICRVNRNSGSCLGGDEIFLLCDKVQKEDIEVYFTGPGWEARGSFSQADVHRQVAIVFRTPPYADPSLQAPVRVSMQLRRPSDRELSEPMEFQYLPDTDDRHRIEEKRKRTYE
RELA (p65) subunit of heterodimer;p50 subunit, sequence (Q04206 1-307, chain 1 of 2): as the sequence (Q04206 1-307) above
RELA (p65) subunit of heterodimer;p50 subunit, sequence (P19838 7-356, chain 2 of 2): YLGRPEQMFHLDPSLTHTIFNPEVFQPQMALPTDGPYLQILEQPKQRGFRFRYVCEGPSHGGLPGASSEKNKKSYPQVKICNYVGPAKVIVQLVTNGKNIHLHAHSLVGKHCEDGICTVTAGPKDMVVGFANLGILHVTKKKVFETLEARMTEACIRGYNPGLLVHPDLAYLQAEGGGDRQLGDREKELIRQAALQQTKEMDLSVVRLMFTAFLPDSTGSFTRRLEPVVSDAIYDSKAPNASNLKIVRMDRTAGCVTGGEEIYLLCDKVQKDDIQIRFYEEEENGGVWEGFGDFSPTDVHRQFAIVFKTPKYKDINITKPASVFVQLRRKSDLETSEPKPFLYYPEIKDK
p50p50 homodimer, sequence (P19838 7-356): as the sequence (P19838 7-356, chain 2 of 2) above

| Sequence | binding signal [1] [z-score] | binding signal [2] [z-score] | binding signal [3] [z-score] | binding signal [4] [z-score] | binding signal [5] [z-score] | binding signal [6] [z-score] | binding signal [7] [z-score] | binding signal [8] [z-score] | binding signal [9] [z-score] |
| --- | --- | --- | --- | --- | --- | --- | --- | --- | --- |
| AGAGTGTCCCT | 0.267 | 0.607 | 0.823 | 0.527 | 0.604 | 0.851 | 1.25 | 0.738 | 0.669 |
| GAGTAATTCCT | 0.42 | -1 | -0.525 | -0.42 | -0.441 | -0.739 | -0.87 | -0.18 | -0.195 |
| GAAGTTTCCCC | 2.24 | 1.35 | 2 | 2.3 | 1.99 | 2.19 | 2.19 | 1.89 | 1.71 |
| GAGTGACTCCC | -0.623 | -0.849 | -0.413 | -0.796 | -0.812 | -0.601 | -0.827 | -0.837 | -0.832 |
| AGGTAGCTCCT | -0.716 | -0.916 | -0.638 | -0.909 | -0.901 | -0.802 | -0.975 | -1.36 | -0.889 |
| CAAGTCACCCC | -0.939 | -0.66 | -0.2 | -0.704 | -0.613 | -0.284 | -0.0361 | -0.183 | -0.366 |
| AAAGTTCTCCT | 0.015 | -1.02 | -0.659 | -0.601 | -0.834 | -0.944 | -0.822 | -0.841 | -0.771 |
| GAAGATACCCT | -0.565 | 0.622 | 0.0699 | 0.217 | 0.0853 | 0.142 | 0.032 | -0.0626 | 2.91e-05 |
| AAGTGTATCCC | -0.0644 | -0.719 | -0.379 | -0.553 | -0.504 | -0.584 | -0.4 | -0.695 | -0.382 |
| CAGGATCCCCT | -0.318 | 1.34 | 1.3 | 1.91 | 1.43 | 1.79 | 1.65 | 1.34 | 0.975 |
| CAAGACCTCCC | -0.906 | -1.11 | -0.577 | -0.688 | -0.796 | -0.585 | -0.626 | -0.818 | -0.713 |
| CAAGAGGTCCC | 1.23 | -0.219 | 0.0202 | -0.152 | -0.417 | 0.271 | 0.113 | -0.21 | -0.201 |
| CGAAGTGTCCT | -0.41 | -1.95 | -0.44 | -0.957 | -0.797 | -1.13 | -0.796 | -1.19 | -0.64 |
| GAGATAGTCCT | -0.228 | -0.791 | -0.575 | -0.973 | -0.809 | -0.986 | -0.865 | -1.2 | -0.764 |
| CAGAATCTCCC | 0.546 | 0.713 | -0.063 | 0.636 | 0.291 | 0.641 | 0.396 | 0.223 | 0.378 |
| GGAGGACCCCT | -0.648 | -0.192 | -0.0995 | 0.108 | 0.173 | -0.321 | -0.0771 | 0 | 0.275 |
| GGAGTTCCCCT | 2.77 | 1.14 | 2.83 | 2.64 | 2.79 | 2 | 2.29 | 2.61 | 3.5 |
| GAAGTTGTCCT | -0.136 | -1.05 | -0.601 | -0.859 | -0.716 | -0.826 | -0.62 | -0.931 | -0.642 |
| GGGATGCCCCT | 1.02 | 0.778 | 2.65 | 1.78 | 2.07 | 1.74 | 1.82 | 1.22 | 2.2 |
| AGATTCGCCCC | 0.366 | 0.156 | 0.127 | 0.288 | 0.219 | 0.292 | 0.48 | 0.611 | -0.0556 |
| GAGAGGTCCCT | 0.699 | 0.517 | 0.431 | 0.364 | 0.0823 | 0.659 | 0.436 | 0.182 | 0.0392 |
| GAGATACCCCT | -0.299 | 0.87 | 0.576 | 0.915 | 1.1 | 0.817 | 1.63 | 0.434 | 0.859 |
| AGGGGGGCCCT | -0.0645 | 0.812 | 0.991 | 0.478 | 1.13 | 0.542 | 1.2 | 0.525 | 1.04 |
| GAATGCCTCCT | -0.0578 | -1.27 | -0.691 | -0.691 | -0.961 | -1.06 | -1.25 | -1.51 | -0.845 |
| CAGAAAGTCCT | 1.03 | -0.724 | -0.508 | -0.351 | -0.61 | -0.693 | -0.785 | -0.362 | -0.371 |
| CGGAAAACCCC | 3.69 | 1.19 | 2.57 | 2.32 | 2.28 | 1.23 | 2.18 | 2.07 | 3.23 |
| CAATAAGTCCT | 0.325 | -1.39 | -0.437 | -0.836 | -0.813 | -0.817 | -0.698 | -0.578 | -0.74 |
| CAGTTTATCCC | 0.419 | -0.117 | 0.0692 | -0.133 | -0.195 | -0.213 | -0.287 | 0.0891 | -0.0511 |
| GGGAAAGCCCC | 3.52 | 1.48 | 3.39 | 3.02 | 3.27 | 3.3 | 2.95 | 2.45 | 3.53 |
| GGATAATCCCC | 1.81 | 1.26 | 2.24 | 2.07 | 1.79 | 1.79 | 1.9 | 1.51 | 1.45 |
